Source: PubChem
HP1b chromo inh = blocks HP1-beta chromodomain binding to methylated histone tails; AlphaScreen HP1-beta / biotin-H3K9me3 peptide binding; Potency, µM (series often up to 114 µM), for inactives: at the top dose activity change, negative = inhibition, hits mostly inhibitors; hit rate 0.56% among 390,000; AID 540317; further: nearly all actives have a fitted effect of over 70% in size
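HP1-beta protein (50 nM final) preincubated 30 min at room temperature with biotinylated H3(1-18)K9me3 peptide (50 nM) in PBS pH 7.4, 0.01% Tween-20, then compound added for 30 min. AlphaScreen streptavidin donor/nickel chelate acceptor beads (10 ug/mL final), 30 min dark, luminescence read.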
12-LOX inh = ALOX12 (human) lipoxygenase inhibition | P18054 | purified 12hLO, xylenol orange hydroperoxide absorbance | Potency, µM (titrated, usually from 108 µM), for the others: top-dose activity change, negative = inhibition, most hits filed as inhibitors | hit rate 1.1% among 580,000; further: on the % scale 0 is the no-effect control and ±100 the full control effect
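Hydroperoxide product was detected by ferrous iron/xylenol orange as the 573 to 405 nm absorbance ratio. Arachidonic acid at 40 uM (final) was turned over for 30 min at room temperature by 150 nM human 12hLO, pH 7.0 Hepes buffer, after 15 min compound preincubation.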
BAZ2B inh = inhibitors of human BAZ2B bromodomain; AlphaScreen BAZ2B-H3K14Ac peptide displacement; AID 504333; hit rate 4.4% among 360,000; Potency, µM (highest dose often 114 µM), without a hit: at the top dose activity change, negative = inhibition, most hits filed as inhibitors; Q9UIF8; further: on the % scale 0 is the no-effect control and ±100 the full control effect; nearly all actives have a fitted effect of over 60% in size
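Protein-peptide AlphaScreen: BAZ2B 50 nM, b-H3K14Ac 50 nM, 1x PBS pH 7.4 + 0.01% Tween-20. Preincubation 30 min RT; cpd 30 min RT (top 110 uM); beads 20 min RT, light-protected.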
G9a block = G9a (human) methyltransferase inhibition; Q96KQ7; G9a H3K9 monomethylation, AlphaScreen, 2 h; Potency, µM (highest dose often 102 µM), inactives show at the top dose activity, negative = inhibition, hits mostly inhibitors; hit rate 8.8% among 350,000; further: on the % scale 0 is the no-effect control and ±100 the full control effect; nearly all actives have a fitted effect of over 75% in size
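Signal arises when biotinylated H3K9 peptide, once monomethylated, bridges streptavidin donor and antibody-captured acceptor beads. Enzyme at 20 nM was preincubated 15 min with test compounds; peptide 500 nM and SAM 20 uM then reacted for 2 h.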
PLK1 PBD block = PLK1 (human) polo-box domain binding inhibition | P53350 | Plk1 PBD binding of FITC phosphopeptide, fluorescence polarization | Potency, µM, for inactives: max response, negative = inhibition, hits mostly inhibitors | hit rate 2.8% among 360,000 | AID 720504; further: series mostly up to about 57 µM; on the % scale 0 is the no-effect control and ±100 the full control effect; nearly all actives have a fitted effect of over 65% in size
JMJD2A Tudor = blocks the human JMJD2A Tudor domain; O75164; AlphaScreen JMJD2A-Tudor / H3K4me3 peptide binding; Potency, µM (top dose mostly 114 µM), inactives show top-dose activity change, negative = inhibition, hits mostly inhibitors; hit rate 4.4% among 390,000; AID 504339; further: on the % scale 0 is the no-effect control and ±100 the full control effect; nearly all actives have a fitted effect of over 50% in size
Active calls of the source: *; ? = inconclusive; · = no result given; [ ] = remark or other dose. The list is not random: actives were taken first. Their share in the collection is about 9%. The call rests on the fitted dose curve; in most records, active means well fitted curve in the direction sought with a large enough effect; inconclusive means small, poorly fitted or top-dose-only effect, or another doubt; inactive means no such curve, though single readings can be large; an effect the other way counts as inactive or inconclusive. Potency means the concentration at half of the fitted maximal effect.

SMILES	HP1b chromo inh	12-LOX inh	BAZ2B inh	G9a block	PLK1 PBD block	JMJD2A Tudor
O=c1c2ccccc2c(/C=N/n2cnnc2)c(O)n1-c1ccccc1F	27%	-13%	?	71µM*	-11%	?
CCn1c2ccccc2c2cc(NC(C)=O)ccc21	25%	?	2%	5%	-2%	-28%
COC(=O)/C=C1\SC(N)=NC1=O	32%	0%	3%	-1%	-6%	-6%
CC1=NC(=O)C(N=Nc2cccc(C(=O)O)c2)N1c1ccccc1 (stereo not given)	-36%	7.1µM*	50µM*	?	-5%	?
O=C(OCc1cc(=O)oc2cc(O)ccc12)c1ccccc1F	·	-16%	·	·	·	·
CC(=O)NC(Cc1ccc(C(C)C)cc1)C(=O)NC1CCN(C(=O)c2cccc(C)c2)CC1 (stereo not given)	29%	-7%	-1%	?	-6%	-13%
COc1ccc(N2CCN(C(=O)CCCSc3nc4ccccc4[nH]3)CC2)cc1	12%	?	-26%	45µM*	-8%	-17%
CCOc1ccc(NC2=NCC(=O)N2CCc2ccccc2)cc1	23%	-12%	79µM*	?	-1%	-6%
Cc1ccc(-c2ccc(CCC(=O)O)n2-c2ccc(C(C)C)cc2)cc1	?	?	40µM*	16µM*	·	?
CSc1ncccc1C(=O)NNc1cc(Cl)ccc1Cl	31%	·	-3%	45µM*	-12%	-7%
O=C(CCNS(=O)(=O)c1ccccc1C(F)(F)F)NC1CCCCCC1	8%	-11%	-4%	1%	-8%	-12%
COc1cc2c(cc1OC)CN(Cc1cc(=O)n3c(-c4ccccc4)csc3n1)CC2	32%	-9%	-4%	25µM*	-3%	-20%
COc1ccc(C(=O)NC(=S)Nc2ccc(S(N)(=O)=O)cc2)cc1	18%	-19%	-10%	?	-6%	-15%
O=C(O)Cc1sc(-c2ccccc2)nc1-c1ccc(Cl)cc1	·	-11%	·	·	-5%	·
O=[N+]([O-])c1ccc(O)c(-c2nc(-c3ccccc3)c(-c3cccs3)[nH]2)c1	?	-4%	35µM*	35%[0.501 µM]	-6%	45µM*
O=C(Nc1ccc2c(c1)OCCO2)c1cnc2n(c1=O)CCS2	36%	?	2%	50µM*	-2%	1%
O=C(CCS(=O)(=O)c1ccccc1)Nc1nc2cc3c(cc2s1)OCO3	38%	61%	71µM*	?	-9%	-6%
COc1cccc(C(=O)NCc2ccc3c(c2)cc(C)n3C)c1	0%	-9%	?	50µM*	-6%	?
CCOC(=O)/C(=N\Nc1ccccc1Cl)N1CCN(Cc2ccccc2)CC1	3%	-19%	-24%	-11%	0%	-16%
COc1ccc(OC)c(-c2c3c([nH]c(=S)c2C#N)CCCC3)c1	9%	?	?	?	27µM*	-32%
CCc1cccc(NC(=O)CCSCCC(=O)Nc2cccc(CC)c2)c1	33%	-5%	-22%	50µM*	-4%	-6%
CC(C)(C)OC(=O)N1CCC(c2c(C(=O)N3CCN(c4ccccn4)CC3)cnn2-c2ccc(F)cc2)CC1	13%	-4%	14%[57.1 µM]	-3%[59 µM]	·	-15%
COC(=O)[C@@]1(C)[C@H]2C(=O)N(Cc3ccccc3)C(=O)[C@H]2[C@H]2CN=C(SCc3ccc(C)cc3)N21	42%	40µM*	·	·	-8%	?
Cc1ccnn1CCC(=O)N1CCCC(Nc2ccc(F)c(F)c2)C1 (stereo not given)	60%	0%	16%[57.1 µM]	-27%	-12%	-7%
O=c1cc(CN2CCN(c3ccccc3O)CC2)nc2sccn12	9%	-9%	-3%	-10%	-11%	?
SMILES	HP1b chromo inh	12-LOX inh	BAZ2B inh	G9a block	PLK1 PBD block	JMJD2A Tudor
COc1ccccc1C(=O)Nc1ccc(S(=O)(=O)Nc2cc(C)nc(C)n2)cc1	28%	25%	5%	2%[12.7 µM]	-2%	-1%
Cc1cc(/C=N/NC(=O)C(=O)N2CCCC2)c(C)n1-c1cccc(Br)c1	-3%	151%	-10%	?	-2%	?
O=c1c2ccccc2cnn1Cc1n[nH]c(=S)n1-c1ccc(Cl)cc1Cl	·	·	3%	?	·	·
COCCn1ncc(N2CCC(NC(=O)COC)CC2)cc1=O	·	12%	·	·	·	·
O=S(=O)(CCSc1ccccn1)c1nc2ccccc2s1	122%	-11%	34%	?	6.7µM*	26%
COc1ccc(C(=O)N2CCC3(CC2)NC(=O)N(c2cccc(F)c2)N3)c(OC)c1	·	1.3µM*	·	·	·	·
CCc1ccccc1NC(=O)CCCSc1nc(-c2ccco2)cc(C(F)(F)F)n1	17%	-20%	-3%	11%[59 µM]	·	-11%
NS(=O)(=O)c1ccc(NC(=S)NCc2ccc(F)cc2)cc1	-17%	?	-37%	?	21µM*	-13%
CCN(CC(=O)NCc1ccc(Cl)cc1)C(=O)c1ccc(C#N)cc1	32%	-18%	-6%	40µM*	1%	-6%
Cc1ccc(NC(=O)COC(=O)Cn2nc(-c3ccc(F)cc3)oc2=O)cc1C	20%	0%	·	·	5%	-18%
Cc1ccc(-c2cc(C(=O)OCC(=O)N(C)C3CCS(=O)(=O)C3)c3ccccc3n2)o1 (stereo not given)	-4%	?	-19%	4µM*	?	79µM*
Clc1ccc2[nH]c(-c3ccccc3)cc2c1	21%	?	-4%	9%[59 µM]	-7%	-10%
Cc1cc(C(c2cc(C)c(N)c(C)c2)c2ccco2)cc(C)c1N	79µM*	28%	·	·	-27%	79µM*
CCOC(=O)C1CCCN(Cc2ccc(OC)cc2OC)C1 (stereo not given)	?	?	-32%	-21%[59 µM]	-2%	1.3µM*
COc1ccc(C2CC(c3ccccc3)=NN2C(=S)Nc2ccccc2)cc1 (stereo not given)	20%	-13%	?	?	-20%	-28%
Cc1nccn1CC(=O)N/N=C/c1ccccc1O	29%	-10%	45µM*	·	-2%	56µM*
Cc1cc(C)n(Cc2ccc(C(=O)Nc3ccc(Br)cc3C)o2)n1	18%	35µM*	-21%	3%[59 µM]	-16%	-13%
Cc1ccc(-c2nc(N)sc2-c2ccc(C)cc2)cc1	-21%	?	?	50µM*	-6%	?
COc1ccc(CN2CCCC(C(=O)N3CCCC3)C2)c(OC)c1 (stereo not given)	50µM*	-38%	50µM*	-2%	-7%	0.89µM*
CCn1c(SC(=O)NC2CCCCC2)nnc1-c1cccs1	22µM*	?	4%	?	2.7µM*	4.5µM*
